100 compounds from PubChem BioAssay AID624416 (The Scripps Research Institute Molecular Screening Center, 2012) can be followed below.

Each structure is given as a SMILES string. About 1,500 (0.42%) of roughly 360,000 compounds were called active. For the sample, actives were picked, then their nearest neighbours and some compounds at random. A number with no mark means an inactive call. Rule as the data show it: active = inhibition above about 8.5%; inactive = the rest.

As a reminder, the inhibition is the change of the read-out against control, counted positive when it falls.

This experiment deals with HIV-1 gp120 / PG9 antibody interaction. Put plainly: small molecules engaging PG9 antibody – biochemical, TR-FRET, primary screen (AID 624416). Conditions: TR-FRET gp120-PG9 antibody binding; at 6.7 µM; hits give high values.
On to `O=C(C1=C(O)C(=O)N(Cc2ccccc2)C1c1ccco1)c1ccco1` (stereo not given), for which the inhibition is 17.9% (active). Then `CCCCOCC1CN(CCCC)S(=O)(=O)c2c(Oc3ccc(F)cc3)cccc2O1` (stereo not given), with -0.05%; and `CCCCNC(=O)c1c[nH]c2ccc(S(=O)(=O)Nc3ccc(OCC)cc3)cc2c1=O`, with 2.91%. As for `CSc1ccc(Oc2cccc3c2S(=O)(=O)N([C@H](C)c2ccccc2)C[C@@H](COCc2ccccc2)O3)cc1C`, the figure is -0.66%; as for `COc1ccc(CCNC(=O)C2CCN(c3nn4c(=O)cc(C)nc4s3)CC2)cc1OC`, 2.38%. As for `OC(c1nnc(-c2ccccc2)o1)c1cccs1` (stereo not given), the figure is -1.12%; as for `CCOC(=O)Cc1csc(NC(=O)CSc2nnc(-c3cccnc3)n2Cc2ccco2)n1`, -0.33%. `O=C(NCc1ccccc1)[C@H]1CCCN1C(=O)[C@H]1CCCN1C(=O)N1CCOCC1`: the inhibition is -0.88%. As for `CCn1c(CNC(=O)c2ccco2)nnc1SCC(=O)Nc1cccc(F)c1`, the figure is -1.17%. Then `O=C(C(=O)N1CCC(CNC(=O)c2cccnc2Cl)CC1)c1cccs1`, with -0.43%; and `Nc1ncnc2c1ncn2C1OC(CO)CC1O` (stereo not given), with -0.46%.

Take `O=C(Nc1ccn(Cc2ccccc2F)n1)c1ccc(COc2ccc(Cl)cc2Cl)o1`: the inhibition is 1.3%. Then `COc1ccccc1CCn1cnc(-c2ccccc2)c1C(C)C`, with 2.18%; and `O=C(Oc1ccccc1)Oc1ccc2c(c1)oc(=O)c1ccccc12`, with 28.2% (active).

On to `N#Cc1ccccc1NC(=O)c1cccc(COc2ccc(Cl)cc2Cl)c1`, for which the inhibition was 19.9% (active). As for `C[C@H](CO)N1C[C@H](C)[C@@H](CN(C)C(=O)Nc2ccccc2F)OCc2cn(nn2)CCCC1=O`, the figure is 0.59%. As for `O=C(O)c1ccccc1-c1ccccc1C(=O)Nc1nccs1`, the figure is 1.5%; as for `CCCCCCCCN1C(=O)[C@@H](CC(=O)N2CCN(C(=O)OCC)CC2)C[C@@]2(C(=O)OC)C1=C[C@H](C1CCCC1)O[C@@H]2C`, -1.72%; as for `O=C(OCc1ccccc1F)c1ccc2c(c1)OCCO2`, -1.71%. Then `Cc1cc(C(F)(F)F)nc(SCC(=O)Nc2nccs2)n1`, with 0.14%; and `CCn1nnc2cc(C(=O)Nc3ccc(C(=O)OC(C)C)cc3)ccc21`, with 20.3% (active); and `O=C(CN1CCCCCC1)Nc1ccc(S(=O)(=O)N2CCCCC2)cc1`, with -1.07%. As to `Cc1cc2c3ccccc3[nH]c(=O)n2n1`, the inhibition is 0.66%. Then `N#Cc1c(-c2cccs2)nc(SCC(=O)c2ccc(Br)cc2)[nH]c1=O`, with 23.5% (active). On to `CC1CCN(C(=O)c2ncn3c2C(=O)N[C@@H](C)C3)CC1`, for which the inhibition was -0.93%. Then `COCc1cc(C)nc(SCC(=O)Nc2cccc(C)c2)c1C#N`, with -0.32%; and `Cc1nn(C)cc1CNC(=O)Nc1ccc(Cl)cc1`, with -1.07%; and `CCN(CC)CCNC(=O)c1ccc(NS(=O)(=O)c2ccc3c(c2)OCCO3)cc1`, with -1.11%. As for `COCCNC(=O)c1cc2c(Br)ccc(Br)c2nc1N`, the figure is 9.73% (active); as for `CC1(C)Cc2ccccc2/C(=C/C(=O)c2ccccc2)N1`, 0.12%. Then `CCCCCCCCN1C(=O)[C@@H](CC(=O)NCc2ccc(C)o2)C[C@@]2(C(=O)OC)C1=C[C@H](C(C)(C)C)O[C@@H]2C`, with 0.05%. Consider `N#CC1=C(N)Oc2[nH]c(=S)[nH]c(=O)c2C12C(=O)Nc1ccccc12` (stereo not given), for which the inhibition was -2.89%. Then `COc1ccc(C2/C(=C(/O)c3ccc4c(c3)CC(C)O4)C(=O)C(=O)N2Cc2ccncc2)cc1` (stereo not given), with 2.5%; and `COc1ccc(CNC(=O)c2cc(C(=O)C3CC3)c[nH]2)cc1`, with -0.91%. In the case of `COC(=O)C1=C(C)N(Cc2ccc(C(F)(F)F)cc2)C(=NCc2ccc(C(F)(F)F)cc2)NC1c1cccc(Cl)c1` (stereo not given), the inhibition was -0.79%. As for `Cc1cc(NCCc2c[nH]c3ccccc23)ccc1Oc1cccnc1`, the figure is 0.39%; as for `COC(=O)C1=C(C)N(Cc2cccc(C(F)(F)F)c2)C(=NCc2ccccc2)NC1c1ccccc1C(F)(F)F` (stereo not given), 0.63%. Then `CCOc1ccc2cc(C#N)c(SCC(=O)OC)nc2c1`, with 33.3% (active). As for `N#Cc1ccc(OCCCN2CCC(C(O)(c3ccccc3)c3ccccc3)CC2)c(F)c1`, the figure is 1.27%; as for `COc1ccc(-c2csc(NC(=O)c3ccc(N4C(=O)CCC4=O)cc3)n2)cc1OC`, 8.78% (active); as for `CCOC(=O)C1=C(C(=O)OCC)C2N(Cc3ccc(C#N)cc3)c3ccccc3[C@@]23C[C@@H](C(=O)OC)N(S(=O)(=O)c2ccc(F)cc2)C3=N1` (stereo not given in full), -0.21%. For the compound `Cc1c(-c2ccccc2)nc(N)c(C#N)c1-c1cccs1`, the inhibition is 12.2% (active). Then `COc1ccc(CCNC(=O)COC(=O)c2cnc(Cl)c(Cl)c2)cc1`, with -0.95%. Then `C=CCn1c(=NC(=O)c2cccs2)sc2cc(NC(C)=O)ccc21`, with 10.5% (active); and `FC(F)(F)c1nc(-c2ccccc2)ncc1-c1nnnn1-c1ccccc1`, with -0.69%. Turning to `Cc1cccc(Nc2nc3c(S(=O)(=O)c4ccccc4)nnn3c3ccccc23)c1C`, the inhibition is 16.5% (active). Then `O=S1(=O)c2c(cccc2N2CCCCC2)O[C@H](COCc2ccccc2)CN1C1CC1`, with -1.69%; and `CC(=O)Nc1ccc(Nc2nc3c(S(=O)(=O)c4ccc(C)c(C)c4)nnn3c3ccccc23)cc1`, with 1.78%. As for `Cc1cccc(NC(=O)Cc2ccc(Br)cc2)n1`, the inhibition is 1.95%. Regarding `Nc1nc2c(ncn2[C@@H]2O[C@H](C(=O)N[C@@H](Cc3ccccc3)C(=O)NCc3ccccc3)[C@@H](O)[C@H]2O)c(=O)[nH]1`, the inhibition is 0.08%.

Consider `Cc1ccc(-n2c(SCC(=O)N3CCC(C(=O)O)CC3)nc3ccccc3c2=O)cc1C`, for which the inhibition is -0.77%.

With `CCn1c(SCC(=O)Nc2cccc(F)c2)nnc1-c1cc2cc(Br)ccc2o1`, the inhibition is 24.2% (active). As for `O=C(C1=C(O)C(=O)N(Cc2ccccc2)C1c1cccnc1)c1ccco1` (stereo not given), the figure is 7.52%. Regarding `Cc1cc(Br)ccc1NC(=O)c1sc2ncn(CC(=O)N3CCN(c4ccccn4)CC3)c(=O)c2c1C`, the inhibition was 11.3% (active). As for `CCOC(=O)CNC(=O)N(C)[C@H]1C[C@H]2c3[nH]c4c(-c5ccc6c(c5)OCO6)cccc4c3CCN2C(=O)[C@H]1[C@H](C)O`, the figure is -0.88%; as for `Nc1[nH]c(C(=O)c2ccccc2)c(-c2ccc(Cl)cc2Cl)c1C(=O)c1ccccc1`, 0.83%; as for `COC(=O)C1=C(C)NC(=S)NC1c1ccc(OC)cc1` (stereo not given), -0.48%.

`COC(=O)C1=CN(Cc2ccc(OC)cc2)C=C(C(=O)OC)C1c1ccc(O)c(OC)c1`: the inhibition is -1.15%. Then `O=C(NCCc1ccccn1)c1ccc(COc2ccccc2)o1`, with -2%. For `CC(C)c1ccc(S(=O)(=O)N2CCN(C(=O)CN3C(=O)NC(C)(c4ccccc4)C3=O)CC2)cc1` (stereo not given), the inhibition was -0.6%. As for `COCCCNC(=O)C[C@H]1C[C@@]2(C(=O)OC)C(=C[C@H](C(C)(C)C)O[C@@H]2C)N(Cc2ccc3c(c2)OCO3)C1=O`, the figure is 0.35%; as for `Cc1cc(C)cc(NC(=O)C2CCCN(S(=O)(=O)c3ccc4[nH]c(=O)ccc4c3)C2)c1` (stereo not given), 11.4% (active); as for `CCOC(=O)C1CSCCS(=O)(=O)N1Cc1ccc(Cl)cc1` (stereo not given), -1.82%.

Turning to `CC(=O)N1C[C@@H](CO)[C@@H](N(C)C(=O)C(C)(C)C)C[C@H]1c1ccccc1Br`, the inhibition was 0.03%. For the compound `COC(=O)[C@]12C[C@H](CC(=O)NCc3ccccc3)C(=O)N(CCC3=CCCCC3)C1=C[C@H](C(C)(C)C)O[C@@H]2C`, the inhibition is -0.45%. Consider `O=C(CCC1CCCC1)N=C1SC2CS(=O)(=O)CC2N1Cc1ccccc1` (stereo not given), for which the inhibition is 0.63%. Then `CCc1c(-c2ccccc2OC)ncn1CCc1ccccc1OC`, with 0.74%. Consider `COC(=O)[C@]12C[C@H](CC(=O)NCc3cccc(C(F)(F)F)c3)C(=O)N(Cc3ccc4c(c3)OCO4)C1=C[C@H](COCc1ccccc1)O[C@@H]2C`, for which the inhibition is -1.16%. As for `COCc1cc(N2CCN(C(=O)OC(C)(C)C)C[C@@H]2C)ccc1N1CCN(Cc2ccccc2)[C@H](C)C1`, the figure is 0.37%. As for `CCOc1ccc2nc(N3CCCN(C(=O)Nc4ccccc4C)CC3)c(C#N)cc2c1`, the figure is 1.36%; as for `CC(=NNC(N)=O)c1ccc(Cl)c(-n2cccc2)c1`, 0.53%; as for `CCCCCCCCN1C(=O)[C@@H](CC(=O)NCc2ccccc2)C[C@@]2(C(=O)OC)C1=C[C@H](C(C)(C)C)O[C@@H]2C`, -0.73%.

In the case of `CCCCNc1cccc2c1S(=O)(=O)N[C@@H](C)CO2`, the inhibition is -0.83%. As for `O=C(NCc1ccc(Cl)cc1)c1cc2c(nc3sccn32)s1`, the figure is 28.4% (active); as for `O=C(NN=Cc1ccco1)C(=O)Nc1ccc(Cl)c([N+](=O)[O-])c1`, -2.26%. Turning to `COC(=O)c1cc2c(c3c4cc(F)ccc4n(S(=O)(=O)c4ccccc4)c13)C(=O)N(Cc1ccccc1OC)C2`, the inhibition is 0.8%.

Consider `O=C(Nc1ccccc1F)c1ccccc1-c1ccccc1`, for which the inhibition was -1.32%. As for `S=c1[nH]c2ccccc2c2ccccc12`, the figure is 41.9% (active); as for `CCOC(=O)Cn1c2c(n(-c3ccc(F)cc3)c1=O)C=C(c1ccccc1)[C@@H](C)C(C(=O)N(C)C1CCCCC1)=C2`, 1.82%. As for `Cc1ccc(-n2c(SCC(=O)NCCC3=CCCCC3)nc3n[nH]c(C)c3c2=N)cc1Cl`, the inhibition was 35.7% (active). As for `Cc1ccc(-n2nc(-c3ccco3)cc2C(=O)NCc2cccnc2)cc1`, the figure is 1.7%; as for `CC(C)(C)C(c1nc2ccccc2[nH]1)n1c(Cc2csc3ccccc23)nc2ccccc21` (stereo not given), 3.67%; as for `O=C1C(=O)N(CCN2CCOCC2)C(c2cccc(Cl)c2)/C1=C(/O)c1ccc2c(c1)OCO2` (stereo not given), 30.6% (active).

Consider `COc1ccc2ccccc2c1CNc1nnnn1C`, for which the inhibition is 0.54%. Then `O=C1COc2ccc(C(=O)COC(=O)c3ccccc3Cl)cc2N1`, with 28.2% (active); and `Cc1ccc(C(=O)NCC(=O)OCc2nnc(-c3ccccc3)o2)cc1`, with 1.54%.

`COc1ccc(CC(=O)Nc2ccc(-c3nnc(-c4ccccc4)o3)cc2)cc1`: the inhibition is 9.44% (active). For `CC(NS(=O)(=O)c1ccc(Cl)cc1)C(=O)Nc1ccc2c(c1)OCCO2` (stereo not given), the inhibition is 0.53%. Then `O=C(NCc1ccccc1)[C@H]1CCCN1C(=O)[C@H]1CCCN1C(=O)c1cc(F)cc(F)c1`, with -2.57%. Then `Cc1nc2cc(NC(=O)CSc3nc4c(C)cccc4cc3C#N)ccc2s1`, with 16% (active). As for `COc1ccccc1Cc1c(-c2ccc(F)cc2)nc2ccc(C)cn12`, the figure is 1.73%; as for `Fc1cc(F)c2nc(Nc3nc4c(F)cccc4s3)sc2c1`, 12.7% (active).

For `O=C(COC(=O)c1ccc2c(c1)OCCO2)NCc1ccccc1Cl`, the inhibition is 9.13% (active). As for `CCC(C)C(=O)Nc1cc([N+](=O)[O-])ccc1Cl` (stereo not given), the figure is -4.15%. Then `CC(=O)C1=C(C)N(Cc2ccccc2)C(=S)NC1c1cccc(Br)c1` (stereo not given), with -1.42%; and `Cc1cc(Nc2cccc(C)c2C)n2ncnc2n1`, with 0.14%. As for `COC(=O)C1=C(C)N(Cc2ccccc2C(F)(F)F)C(=NCC2CC2)NC1c1cccc(Cl)c1` (stereo not given), the figure is -1.5%; as for `CC(OC(=O)c1ccc(-n2cnnn2)cc1)C(=O)NCc1ccccc1` (stereo not given), 1.87%. For the compound `Cc1csc(SCC(=O)Nc2ccc(C)c(S(=O)(=O)N(C)C)c2)n1`, the inhibition was -0.14%.

With `CC[C@H](C)[C@H]1CNC(=O)C(=O)N1CC1CCN(CCc2ccc(OC)c(OC)c2)CC1`, the inhibition is -1.11%.
